Measurements published in PubChem BioAssay (NCATS).
“And” between values parts separate entries of the source, which are not always exact repeats. Identical values can stand only once. Inconclusive results are not listed. Some structures have more than one record in an assay (separate samples or runs), and their calls can disagree. The source made the active and inactive calls. Calls come from the whole dose curve; as a rule, active = well fitted inhibition curve with a large enough effect; inconclusive = small, poorly fitted or top-dose-only effect; inactive = flat fitted curve, though single readings scatter.

Assays:
CRL-7250 = normal cell line; experiment: Cytotoxic Profiling of Annotated Libraries Using Quantitative High-Throughput Screening (AID 1296008); details: Five cell lines viability, CellTiter-Glo ATP luminescence, 48-72 h; max response: stronger effect = lower value
How it was run: (§1)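 Compounds were pin-transferred onto cells and incubated 48 or 72 hr at 37 degree Celsius, 95% humidity. CellTiter-Glo was added, plates sat 10 min at room temperature, then ATP-coupled luminescence was imaged as the viability read-out.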

HEK293 = experiment: as above; details: Five cell lines viability, CellTiter-Glo ATP luminescence, 48-72 h; max response: stronger effect = lower value
How it was run: as §1

HaCat [1] = experiment: as above; details: Five cell lines viability, CellTiter-Glo ATP luminescence, 48-72 h; max response: stronger effect = lower value
How it was run: as §1

KB-3-1 = experiment: as above; details: Five cell lines viability, CellTiter-Glo ATP luminescence, 48-72 h; max response: stronger effect = lower value
How it was run: as §1

NIH3T3 = experiment: as above; details: Five cell lines viability, CellTiter-Glo ATP luminescence, 48-72 h; max response: stronger effect = lower value
How it was run: as §1

HACAT [2] = experiment: qHTS assay to identify novel small-molecules to repurpose for Merkel cell carcinoma treatment (AID 1296009); details: MCC and control cell lines, CellTiter-Glo viability, 72 h
How it was run: (§2)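 qHTS format: cells treated with library compounds in DMSO across 8 (NPC) or 11 (MIPE) concentrations. Readout after 72 hr at 37 degree celsius was CellTiter-Glo luminescence.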

MCC-13 = experiment: as above; details: MCC and control cell lines, CellTiter-Glo viability, 72 h; series mostly up to 46 µM
How it was run: as §2

MCC-26 = experiment: as above; details: MCC and control cell lines, CellTiter-Glo viability, 72 h; series mostly up to 46 µM
How it was run: as §2

MKL-1 = experiment: as above; details: MCC and control cell lines, CellTiter-Glo viability, 72 h; series mostly up to 46 µM
How it was run: as §2

HEK293T = experiment: as above; details: MCC and control cell lines, CellTiter-Glo viability, 72 h; at 44.8 µM (top of the series) unless noted
How it was run: as §2

[3] = at 44.8 µM (top of the series) unless noted
% is set by controls: 0 for no effect and ±100 for the full control effect; potency is the fitted concentration of half-maximal effect.
Note: nearly all actives have a fitted effect of over 60% in size.

NNC(=O)c1ccncc1
inactive: max response (CRL-7250) 4.6% | outcome (CRL-7250) | max response (HEK293) 3.4% and -0.464% | outcome (HaCat [1]) | max response (KB-3-1) -14.7% and 6.97% | max response (NIH3T3) 1.44% | outcome (HACAT [2]; [3]) | Potency (MCC-13) | Potency (MCC-26) | Potency (MKL-1)

O=C(O)CCn1c2c(c3ccccc31)C[C@H](NS(=O)(=O)c1ccc(F)cc1)CC2
inactive: max response (CRL-7250) -4.51% | outcome (CRL-7250) | max response (HaCat [1]) 4.42% and 4.82% | outcome (HaCat [1]) | max response (KB-3-1) 0.769% and -7.72% | outcome (KB-3-1) | max response (NIH3T3) -9.59% and 4.36% | outcome (NIH3T3) | outcome (HACAT [2]; [3]) | outcome (HEK293T) | Potency (MCC-13) | Potency (MCC-26) | Potency (MKL-1)

C[C@]12C=CC(=O)C=C1CC[C@@H]1[C@@H]2C(=O)C[C@@]2(C)[C@H]1CC[C@]2(O)C(=O)CO
inactive: max response (CRL-7250) 2.58% | outcome (CRL-7250) | max response (HEK293) -4.32% and 0.184% | max response (HaCat [1]) -8.77% and -10.7% | max response (KB-3-1) 9.07% and 4.76% | max response (NIH3T3) -5.75% | outcome (NIH3T3) | Potency (MCC-13) | Potency (MCC-26) | Potency (MKL-1)

CN1CCN(c2c(F)cc3c(=O)c(C(=O)O)cn4c3c2OCN4C)CC1
inactive: max response (CRL-7250) -0.174% | outcome (CRL-7250) | max response (HEK293) -2.04% | outcome (HEK293) | outcome (HaCat [1]) | max response (KB-3-1) -7.62% | outcome (KB-3-1) | max response (NIH3T3) 2.5% and 4.99% | outcome (HACAT [2]; at 17.4 µM (top of the series)) | outcome (HACAT [2]; at 44.8 µM (top of the series)) | outcome (HEK293T) inactive [at 17.4 µM] | Potency (MCC-13) | Potency (MCC-26) | Potency (MKL-1)

CCOC(=O)[C@H](CCc1ccccc1)N[C@H]1CS[C@H](c2cccs2)CN(CC(=O)O)C1=O
inactive and 5.26 µM (active): Potency (MKL-1)
inactive: max response (CRL-7250) -9.28% | outcome (CRL-7250) | max response (HEK293) 4.3% | outcome (HEK293) | max response (HaCat [1]) 4.5% | outcome (HaCat [1]) | max response (KB-3-1) 4.95% | max response (NIH3T3) 3.22% and 0.311% | outcome (HACAT [2]; [3]) | outcome (HEK293T) | Potency (MCC-13) | Potency (MCC-26)

O=C(O)CSCC(=O)NC1CCSC1=O (stereo not given)
inactive: max response (CRL-7250) -2.44% | outcome (CRL-7250) | max response (HEK293) -6.58% | outcome (HEK293) | outcome (HaCat [1]) | outcome (KB-3-1) | max response (NIH3T3) 2.01% | outcome (NIH3T3) | outcome (HACAT [2]; [3]) | outcome (HEK293T) | Potency (MCC-13) | Potency (MCC-26) | Potency (MKL-1)

COC(=O)Nc1nc2ccc(S(=O)c3ccccc3)cc2[nH]1 (stereo not given)
inactive: max response (CRL-7250) -3.6% | outcome (HaCat [1]) | outcome (HACAT [2]; [3]) | Potency (MCC-26)
active: Potency (CRL-7250) 7500 nM | Potency (HEK293) 841 nM and 16.6 µM | Potency (NIH3T3) 1060 nM

O=C(O)c1cc(=O)[nH]c(=O)[nH]1
inactive: max response (CRL-7250) 0.562% | outcome (CRL-7250) | max response (HEK293) -5.89% and -6.58% | max response (HaCat [1]) -18% | outcome (HaCat [1]) | max response (KB-3-1) -14.3% and 1.15% | max response (NIH3T3) 3.37% | outcome (HACAT [2]; [3]) | Potency (MCC-13) | Potency (MCC-26) | Potency (MKL-1)

C[C@@H](CN1CC(=O)NC(=O)C1)N1CC(=O)NC(=O)C1
active: Potency (CRL-7250) 148 nM | Potency (HEK293) 235 nM | Potency (HaCat [1]) 23500 nM | Potency (NIH3T3) 187 nM
inactive: max response (CRL-7250) 0.572% | max response (HaCat [1]) -7.01% | max response (KB-3-1) 7.8% | Potency (MCC-13) | Potency (MCC-26)
inactive and 5.9 µM (active): Potency (MKL-1)

Cc1cccc(Nc2ccncc2S(=O)(=O)NC(=O)NC(C)C)c1
inactive: max response (CRL-7250) -14.3% | outcome (CRL-7250) | max response (HEK293) 1.87% and -6.16% | max response (HaCat [1]) -0.391% | outcome (HaCat [1]) | max response (KB-3-1) -4.26% and -4.09% | max response (NIH3T3) 4.21% and -1.03% | outcome (HACAT [2]; [3]) | Potency (MCC-13) | Potency (MCC-26) | Potency (MKL-1)

CCOC(=O)c1ccc(OC(=O)CCCCCN=C(N)N)cc1
inactive: max response (CRL-7250) 1.52% | outcome (CRL-7250) | max response (HEK293) -2.03% | outcome (HEK293) | max response (HaCat [1]) 4.21% | outcome (HaCat [1]) | max response (KB-3-1) 1.69% and -0.41% | outcome (NIH3T3) | outcome (HACAT [2]; [3]) | outcome (HEK293T) | Potency (MCC-13) | Potency (MCC-26) | Potency (MKL-1)

O=C(N[C@H](CO)[C@H](O)c1ccc([N+](=O)[O-])cc1)C(Cl)Cl
active: Potency (HEK293) 15400 nM
inactive: max response (CRL-7250) 2.58% | outcome (CRL-7250) | outcome (HEK293) | max response (HaCat [1]) -14.6% and -20.9% | max response (KB-3-1) -16.7% | outcome (KB-3-1) | max response (NIH3T3) 4.84% and -8.61% | outcome (HEK293T) | Potency (MCC-13) | Potency (MCC-26) | Potency (MKL-1)

CC(C(=O)O)c1ccc2c(c1)CC(=O)c1ccccc1S2 (stereo not given)
inactive: max response (CRL-7250) -3.49% and 3.11% | outcome (CRL-7250) | max response (HEK293) -0.0676% and -6.42% and 0.0288% | max response (HaCat [1]) -2.2% and 1.58% | outcome (HaCat [1]) | max response (KB-3-1) -3.77% | outcome (KB-3-1) | max response (NIH3T3) 4.16% and -0.0725% | outcome (NIH3T3) | outcome (HACAT [2]; [3]) | Potency (MCC-13) | Potency (MCC-26) | Potency (MKL-1)
